Common to all, as to set-up: scale not given: direction of the effect not stated beside the values
Test [1] has as its target Protein translocase subunit SecA (Escherichia coli (strain K12)) (UniProt P10408). In words: Assay to Identify E. coli SecA ATPase Inhibitors. In kind it is functional. Conditions: 30 µM.
The target in test [2] is T1, Ubiquitin-activating enzyme e1, putative (Leishmania donovani (strain BPK282A1)) (UniProt E9BSI1).
T1 sequence (whole entry): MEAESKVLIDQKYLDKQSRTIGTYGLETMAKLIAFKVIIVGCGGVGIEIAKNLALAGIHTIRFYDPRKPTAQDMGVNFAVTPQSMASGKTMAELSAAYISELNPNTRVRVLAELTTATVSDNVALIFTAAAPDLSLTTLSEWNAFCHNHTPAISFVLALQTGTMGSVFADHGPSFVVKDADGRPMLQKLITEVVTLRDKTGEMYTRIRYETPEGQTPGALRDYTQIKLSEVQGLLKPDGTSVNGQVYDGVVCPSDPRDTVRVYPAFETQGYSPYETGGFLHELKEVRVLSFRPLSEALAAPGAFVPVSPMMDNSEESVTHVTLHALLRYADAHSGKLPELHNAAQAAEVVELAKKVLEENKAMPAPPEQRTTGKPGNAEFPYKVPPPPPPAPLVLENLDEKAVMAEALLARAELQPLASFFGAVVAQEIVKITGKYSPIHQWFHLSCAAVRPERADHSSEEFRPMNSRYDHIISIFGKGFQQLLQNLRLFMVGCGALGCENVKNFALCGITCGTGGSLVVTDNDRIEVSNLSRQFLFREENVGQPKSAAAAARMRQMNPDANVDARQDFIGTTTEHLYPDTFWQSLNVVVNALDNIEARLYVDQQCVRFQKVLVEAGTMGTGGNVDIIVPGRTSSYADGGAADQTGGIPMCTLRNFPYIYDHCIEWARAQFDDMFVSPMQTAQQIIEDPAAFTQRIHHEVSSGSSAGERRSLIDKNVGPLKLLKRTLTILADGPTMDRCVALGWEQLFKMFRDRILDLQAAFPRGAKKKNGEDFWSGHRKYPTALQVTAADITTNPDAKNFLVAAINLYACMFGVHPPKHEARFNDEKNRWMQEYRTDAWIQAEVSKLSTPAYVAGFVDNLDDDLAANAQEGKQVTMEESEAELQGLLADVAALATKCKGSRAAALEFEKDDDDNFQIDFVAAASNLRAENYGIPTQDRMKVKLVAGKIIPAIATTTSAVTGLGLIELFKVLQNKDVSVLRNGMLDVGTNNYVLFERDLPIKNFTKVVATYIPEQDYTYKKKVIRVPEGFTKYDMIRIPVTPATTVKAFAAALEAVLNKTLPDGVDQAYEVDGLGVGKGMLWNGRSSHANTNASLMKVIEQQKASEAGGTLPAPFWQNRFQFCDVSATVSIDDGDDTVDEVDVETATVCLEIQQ
The test is described as follows: Leishmania donovani Ubiquitin Activating Enzyme (LdE1). In kind it is functional. The following applies: 30 µM.

Test [3] addresses AMP-activated protein kinase, AMPK (Homo sapiens) (UniProt P54646+O43741+P54619+Q9UGJ0+Q9Y478+Q13131+Q9UGI9). In words: AMP-dependent Kinase enzyme assay. An in vitro enzyme assay that detects ADP turnover that is directly proportional to AMPK activity. This uses naive AMPK that is activated during the assay with MK-8722. The following applies: 30 µM. In kind it is functional.

For test [4], the target named is Sialic acid-binding Ig-like lectin 9 (Homo sapiens) (UniProt Q9Y336). In words: Hs-Siglec9 ALPHAscreen SOP 20170721. The following applies: 10 µM. (Alpha assays give light when donor and acceptor beads are brought close together.)
Sequence of Sialic acid-binding Ig-like lectin 9 (Homo sapiens) (Q9Y336 whole entry): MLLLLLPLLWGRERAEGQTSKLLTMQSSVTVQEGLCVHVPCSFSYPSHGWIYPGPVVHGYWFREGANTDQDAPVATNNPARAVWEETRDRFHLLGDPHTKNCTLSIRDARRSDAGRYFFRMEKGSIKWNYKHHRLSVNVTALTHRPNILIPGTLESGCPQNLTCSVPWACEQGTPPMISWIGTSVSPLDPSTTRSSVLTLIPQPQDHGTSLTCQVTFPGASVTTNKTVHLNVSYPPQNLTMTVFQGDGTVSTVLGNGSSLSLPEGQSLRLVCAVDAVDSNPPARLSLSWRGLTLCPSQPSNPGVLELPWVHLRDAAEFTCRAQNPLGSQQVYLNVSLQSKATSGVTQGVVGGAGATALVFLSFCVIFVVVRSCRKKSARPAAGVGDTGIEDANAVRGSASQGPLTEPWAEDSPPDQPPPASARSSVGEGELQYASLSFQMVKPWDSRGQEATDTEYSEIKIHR
The next test relates to Trypanosoma cruzi. The test is described as follows: Trypanosoma cruzi phosphomannomutase and mannose-1-phosphate guanylyltransferase assay. In kind it is functional. The following applies: 10 µM.
Test [5] deals with T2, Arginase-2, mitochondrial (Homo sapiens) (UniProt P78540).
T2 sequence (whole entry): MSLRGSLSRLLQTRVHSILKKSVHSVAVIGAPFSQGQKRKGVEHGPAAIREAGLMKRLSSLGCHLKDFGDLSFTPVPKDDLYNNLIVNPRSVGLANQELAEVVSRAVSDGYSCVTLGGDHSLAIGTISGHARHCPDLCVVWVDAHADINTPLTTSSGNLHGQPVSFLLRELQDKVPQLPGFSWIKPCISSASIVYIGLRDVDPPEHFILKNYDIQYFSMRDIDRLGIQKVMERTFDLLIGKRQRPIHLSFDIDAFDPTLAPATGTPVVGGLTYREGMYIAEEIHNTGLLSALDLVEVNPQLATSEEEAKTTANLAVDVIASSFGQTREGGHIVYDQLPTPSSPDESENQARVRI
In words: in vitro enzyme assay to detect the production of urea directly proportional to the activity of Arginase II. Further: in the data most compounds retested in dose-response had high values. Conditions: 33.3 µM. The test is classed as functional.

The target in test [6] is T3, Proteasome subunit beta (Trypanosoma cruzi) (UniProt O96673).
T3 sequence (whole entry): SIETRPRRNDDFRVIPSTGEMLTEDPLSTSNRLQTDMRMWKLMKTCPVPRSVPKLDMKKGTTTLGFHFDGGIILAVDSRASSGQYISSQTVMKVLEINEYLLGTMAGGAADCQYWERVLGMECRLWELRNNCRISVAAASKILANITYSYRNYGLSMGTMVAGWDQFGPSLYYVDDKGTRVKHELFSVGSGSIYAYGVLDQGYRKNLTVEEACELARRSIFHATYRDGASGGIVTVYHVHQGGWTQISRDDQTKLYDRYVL
The test is described as follows: Trypanosoma cruzi proteasome chymotrypsin-like activity (TcProtChymo) assay. Further: in the data most compounds retested in dose-response had high values. In kind it is functional. The following applies: 9.37 µM.

For a further test, the species on record is Homo sapiens. The test is described as follows: To identify inhibition of the IFN signalling (Jak-Stat) pathway via expression of an eGFP reporter gene under the control of an IFN-stimulated response element (ISRE) containing MxA promoter. The test is classed as functional. Conditions: 30 µM. On the technique in general: In a reporter assay the amount or activity of a reporter protein is the signal.

Test [7] has as its target T4, Tyrosyl-tRNA synthetase, putative (Trypanosoma cruzi (strain CL Brener)) (UniProt Q4DSP6).
T4 sequence (whole entry): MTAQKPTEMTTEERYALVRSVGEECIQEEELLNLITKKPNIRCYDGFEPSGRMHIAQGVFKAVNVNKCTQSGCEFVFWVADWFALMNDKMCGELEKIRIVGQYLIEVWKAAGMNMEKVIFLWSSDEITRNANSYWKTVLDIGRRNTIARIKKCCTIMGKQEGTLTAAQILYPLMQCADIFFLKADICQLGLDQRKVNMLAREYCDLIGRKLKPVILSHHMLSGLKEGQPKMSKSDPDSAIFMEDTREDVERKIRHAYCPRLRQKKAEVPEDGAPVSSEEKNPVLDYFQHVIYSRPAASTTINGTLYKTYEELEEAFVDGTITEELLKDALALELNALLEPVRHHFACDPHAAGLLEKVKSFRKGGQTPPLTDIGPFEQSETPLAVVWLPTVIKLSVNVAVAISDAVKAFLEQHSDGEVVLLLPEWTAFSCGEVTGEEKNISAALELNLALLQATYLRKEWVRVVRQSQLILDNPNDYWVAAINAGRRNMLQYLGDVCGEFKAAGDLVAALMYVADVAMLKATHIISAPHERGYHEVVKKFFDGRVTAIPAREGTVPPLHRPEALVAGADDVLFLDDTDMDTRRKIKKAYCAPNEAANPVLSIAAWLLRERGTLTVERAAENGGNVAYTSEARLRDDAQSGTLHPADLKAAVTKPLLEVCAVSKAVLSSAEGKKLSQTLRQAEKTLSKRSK
In words: Trypanosoma cruzi tyrosyl tRNA synthetase (TcYRS) _High Tyrosine SOP. Further: in the data most compounds retested in dose-response had high values. In kind it is functional. The following applies: 30 µM.

Test [8] concerns the target T4, Tyrosyl-tRNA synthetase, putative (Trypanosoma cruzi (strain CL Brener)). The test is described as follows: Trypanosoma cruzi tyrosyl tRNA synthetase (TcYRS) SOP. The test is classed as functional. The following applies: 30 µM.
Test [9] concerns the target Chromo domain-containing protein 1 (Saccharomyces cerevisiae (strain ATCC 204508 / S288c) (Baker's yeast)) (UniProt P32657). The test is described as follows: ScCHD-1 Enzyme Inhibition Assay. Further: in the data most compounds retested in dose-response had high values. In kind it is functional. Conditions: 30 µM.

For some of these results: Entries with a potency or affinity are not part of this list.

Sequence of Chromo domain-containing protein 1 (Saccharomyces cerevisiae (strain ATCC 204508 / S288c) (Baker's yeast)) (P32657 whole entry, the tested form may be a part): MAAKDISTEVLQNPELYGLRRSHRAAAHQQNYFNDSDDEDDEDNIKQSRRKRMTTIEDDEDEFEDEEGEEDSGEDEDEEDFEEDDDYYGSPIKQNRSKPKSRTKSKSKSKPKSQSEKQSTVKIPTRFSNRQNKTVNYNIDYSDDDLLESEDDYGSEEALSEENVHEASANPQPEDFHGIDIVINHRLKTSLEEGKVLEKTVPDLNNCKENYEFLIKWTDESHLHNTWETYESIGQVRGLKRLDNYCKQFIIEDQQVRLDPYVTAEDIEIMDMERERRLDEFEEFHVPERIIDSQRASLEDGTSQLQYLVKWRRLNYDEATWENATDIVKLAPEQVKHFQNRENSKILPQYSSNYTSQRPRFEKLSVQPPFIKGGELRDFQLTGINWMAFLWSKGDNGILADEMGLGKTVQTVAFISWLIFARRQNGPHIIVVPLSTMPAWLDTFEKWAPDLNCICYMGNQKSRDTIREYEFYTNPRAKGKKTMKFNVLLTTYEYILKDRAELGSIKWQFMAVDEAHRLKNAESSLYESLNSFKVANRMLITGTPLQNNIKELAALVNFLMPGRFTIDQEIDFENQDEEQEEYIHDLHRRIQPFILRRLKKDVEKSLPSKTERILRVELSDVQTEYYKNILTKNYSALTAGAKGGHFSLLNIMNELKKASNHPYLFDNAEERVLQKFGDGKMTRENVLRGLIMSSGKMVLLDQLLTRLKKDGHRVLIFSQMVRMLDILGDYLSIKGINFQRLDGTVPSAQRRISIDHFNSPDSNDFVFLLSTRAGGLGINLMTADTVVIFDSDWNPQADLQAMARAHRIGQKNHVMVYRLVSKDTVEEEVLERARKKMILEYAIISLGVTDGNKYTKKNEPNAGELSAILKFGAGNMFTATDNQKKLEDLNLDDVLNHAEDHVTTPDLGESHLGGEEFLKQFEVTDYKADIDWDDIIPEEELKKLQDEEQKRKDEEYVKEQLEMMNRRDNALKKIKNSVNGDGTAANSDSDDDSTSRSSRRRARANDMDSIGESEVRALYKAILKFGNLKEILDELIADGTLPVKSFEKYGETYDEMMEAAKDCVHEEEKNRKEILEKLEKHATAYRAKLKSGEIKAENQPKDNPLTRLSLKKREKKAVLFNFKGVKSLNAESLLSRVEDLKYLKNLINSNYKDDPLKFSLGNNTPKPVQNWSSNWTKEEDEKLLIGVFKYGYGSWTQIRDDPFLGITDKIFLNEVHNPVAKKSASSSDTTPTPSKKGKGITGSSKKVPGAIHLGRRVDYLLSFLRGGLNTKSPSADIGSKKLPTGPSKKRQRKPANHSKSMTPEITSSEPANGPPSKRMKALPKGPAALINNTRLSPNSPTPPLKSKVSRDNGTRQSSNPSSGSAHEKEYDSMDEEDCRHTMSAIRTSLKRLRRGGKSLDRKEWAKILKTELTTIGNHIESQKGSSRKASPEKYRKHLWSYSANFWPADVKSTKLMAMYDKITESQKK
Sequence of Protein translocase subunit SecA (Escherichia coli (strain K12)) (P10408 whole entry): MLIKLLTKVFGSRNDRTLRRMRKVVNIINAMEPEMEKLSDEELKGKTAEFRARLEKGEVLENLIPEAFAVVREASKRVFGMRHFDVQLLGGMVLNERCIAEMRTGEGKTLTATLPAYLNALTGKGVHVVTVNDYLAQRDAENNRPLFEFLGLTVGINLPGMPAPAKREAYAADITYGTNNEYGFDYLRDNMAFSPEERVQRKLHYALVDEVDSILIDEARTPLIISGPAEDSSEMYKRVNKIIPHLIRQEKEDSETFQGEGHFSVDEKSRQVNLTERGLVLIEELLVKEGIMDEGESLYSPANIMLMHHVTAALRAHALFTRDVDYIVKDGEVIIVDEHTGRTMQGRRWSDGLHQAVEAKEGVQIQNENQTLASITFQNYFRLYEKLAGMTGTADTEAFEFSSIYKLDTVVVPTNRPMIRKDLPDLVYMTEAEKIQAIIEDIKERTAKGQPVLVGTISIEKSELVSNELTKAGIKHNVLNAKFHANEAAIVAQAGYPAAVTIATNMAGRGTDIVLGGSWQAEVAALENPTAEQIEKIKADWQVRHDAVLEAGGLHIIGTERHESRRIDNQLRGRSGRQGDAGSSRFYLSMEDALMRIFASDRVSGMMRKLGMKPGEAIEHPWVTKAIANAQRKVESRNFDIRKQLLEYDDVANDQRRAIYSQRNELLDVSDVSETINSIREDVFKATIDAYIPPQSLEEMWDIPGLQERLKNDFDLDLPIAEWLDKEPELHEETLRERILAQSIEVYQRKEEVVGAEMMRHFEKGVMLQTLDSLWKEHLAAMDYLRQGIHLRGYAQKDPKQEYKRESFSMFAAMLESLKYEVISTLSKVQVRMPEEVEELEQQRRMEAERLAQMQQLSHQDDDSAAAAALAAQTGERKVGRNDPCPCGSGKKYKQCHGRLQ

Turning to `CC(O)CN1CCN(C(=O)CN(C)c2cnccn2)CC1` (stereo unspecified), the Percent Effect in test [1] was 3.16%; in test [2], 5.41%; in test [3], -4.8%; in test [4], 6.58%; with Trypanosoma cruzi, -2.12%; in test [5], -70%. In addition, the Percent Effect in [6] is 16.6%; in the test filed under Homo sapiens it was 5.3%; in test [7], 3.7%; in [8], 4.88%; in test [9], -5.99%.
For the molecule `COc1ccc(C2=CCN(C(=O)C3CC(=O)N(C4CC4)C3)CC2)cc1` (stereo unspecified), the Percent Effect is -3.27% in test [1]; -5.26% in test [2]; 2.62% in test [3]; -10.1% in [4]; -2.15% in the test with Trypanosoma cruzi; 2.16% in test [5]. Also, the Percent Effect in test [6] was 1.61%; in the test filed under Homo sapiens, 19.9%; in test [7] it was 2.46%; in test [8] it was -6.17%; in test [9], -1.27%.
With `CN1CC(=O)N(c2cccc(F)c2)CC12CCNC2` (stereo unspecified), the Percent Effect in test [1] is -5.9%; in test [2], 0%; in test [3], 3.44%; in test [4], -2.82%; in the test with Trypanosoma cruzi, -3.03%; in test [5], -4.78%. Besides, the Percent Effect in [6] was 10.7%; in the test filed under Homo sapiens it was 12.5%; in test [7], -1.08%; in test [8], 5.13%; in test [9], 1.85%.
Turning to `CN(C)c1ccc(CNc2cncc(-n3cccn3)n2)cc1`, the Percent Effect in [1] was -3.75%; in test [2], 5.2%; in test [3], 0.00463%; in test [4], 7.28%; in the test on Trypanosoma cruzi it was 3.75%; in test [5], -6.05%. Further, the Percent Effect worked out at 6.25% in [6]; 9.83% in the test listed under Homo sapiens; 2.91% in test [7]; 12.2% in test [8]; 72% in [9].
Take `Cc1cn(CC(=O)NC2CCN(C(=O)C3CC3)CC2)c2ccccc12`: the Percent Effect in test [1] is -5.47%; in test [2], 2.7%; in [3] it was -7.57%; in test [4] it was 10.7%; in the test on Trypanosoma cruzi it was 7.72%; in test [5], 0.744%. In addition, the Percent Effect is 4.55% in test [6]; 9.22% in the test filed under Homo sapiens; 3.23% in test [7]; 11.1% in [8]; -3.71% in [9].
`CC(C)c1noc(C(C)N2CCN(CCO)CC2)n1` (stereo unspecified): the Percent Effect in [1] is 0.448%; in test [2], 21.6%; in test [3], -14.5%; in test [4] it was -3.22%; in the test with Trypanosoma cruzi, -3.68%; in [5], -9.22%. In addition, the Percent Effect in test [6] was 12.2%; in the test filed under Homo sapiens, 16.1%; in test [7], 5.42%; in test [8], 6.17%; in test [9] it was -0.137%.
Take `O=C(NCC1CC1)C1=NOC2(CCN(Cc3ccc4c(c3)OCO4)C2)C1` (stereo unspecified): the Percent Effect is -4.9% in [1]; 8% in [2]; 8.35% in [3]; 5% in test [4]; -2.51% with Trypanosoma cruzi; -50.4% in [5]. In addition, the Percent Effect in [6] was 11.1%; in the test listed under Homo sapiens it was 0.899%; in test [7], 0%; in test [8], -17.5%; in [9], -6.02%.
Take `O=C(Nc1cc(F)ccc1OCC1CCCO1)c1ccc(O)nc1` (stereo unspecified): the Percent Effect in test [1] is -4.33%; in test [2], 7.79%; in [3], 8.03%; in [4], -2.88%; in the test with Trypanosoma cruzi, 8.91%; in test [5], -14.5%. The Percent Effect in [6] was 11.4%; in the test filed under Homo sapiens it was -5.06%; in test [7], 3.81%; in test [8], 14.1%; in [9], -22.2%.
For the molecule `CC1(C)CC(N2Cc3nc(N4CCOCC4)ncc3C2=O)CC(C)(C)N1`, the Percent Effect in test [1] is -6.55%; in [2] it was 2.6%; in test [3], 1.41%; in test [4], 1.23%; in the test on Trypanosoma cruzi it was -9.93%; in test [5], 2.76%. For the same molecule, the Percent Effect in test [6] is 10.8%; in the test filed under Homo sapiens, 13.3%; in [7], 0%; in test [8], -1.24%; in [9] it was -0.541%.
For `COc1ccccc1OCC(=O)Nc1ncccc1OC(F)F`, the Percent Effect in test [1] was -3.34%; in test [2] it was 1.39%; in [3], -0.812%; in test [4] it was -4.65%; with Trypanosoma cruzi, -7.48%; in [5] it was 4.86%. Moreover, the Percent Effect in [6] was 13.2%; in the test listed under Homo sapiens, -3.02%; in test [7] it was 1.05%; in test [8], -5.13%; in test [9] it was -3.95%.
Take `CCc1noc(C2CCN(C(=O)CCn3nc(C)cc3C)CC2)n1`: the Percent Effect was -4.24% in test [1]; 18.2% in test [2]; 0.146% in test [3]; 12.9% in test [4]; 8.55% in the test on Trypanosoma cruzi; -5.52% in test [5]. Further, the Percent Effect was 14.8% in [6]; -6.48% in the test filed under Homo sapiens; 8.6% in test [7]; 16.1% in test [8]; -7.88% in test [9].

The values are drawn from ChEMBL document CHEMBL3988442, “University of Dundee, Small-Polar-MMV Screening Library” (2021).
